Test results from PubChem BioAssay (Tox21).
Values joined by “and” are separate entries in the source; they are usually repeats but may differ in a detail not shown here. Equal values may be shown once. Records with an inconclusive call do not appear. Active and inactive are the calls of the source. Unless noted, the call rests on the fitted dose curve; in most records, active means well fitted curve in the direction sought with a large enough effect in the repeat runs; inconclusive means weak or mixed curves; inactive means no such curve, though single readings can be large; an effect the other way counts as inactive or inconclusive.

How the values were obtained:
[1] = qHTS assay to identify small molecule antagonists of the estrogen receptor alpha (ER-alpha) signaling pathway using the BG1 cell line in the presence of 0.1 nM 17-beta-estradiol - cell viability counter screen (AID 1259241); further: nearly all actives have a fitted effect of over 40% in size; further: potency means the concentration at half of the fitted maximal effect
How it was run: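 Measures cytotoxicity alongside the ER-alpha antagonist readout: VM7Luc4E2 cells, charcoal-stripped serum, 0.1 nM 17beta-estradiol final, 22 hr compound incubation at 37C, CellTiter-Fluor fluorescence.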

[2] = qHTS assay to identify small molecule antagonists of the androgen receptor (AR) signaling pathway using the MDA cell line in the presence of 0.5 nM R1881 - cell viability counter screen (AID 1259242); further: nearly all actives have a fitted effect of over 45% in size; further: potency means the concentration at half of the fitted maximal effect
How it was run: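 Viability of MDA-kb2 cells was multiplexed with the luciferase AR readout; after 16 hr with compounds and R1881 at 0.5 nM final, CellTiter-Fluor fluorescence was recorded.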

[3] = target: Androgen receptor (Homo sapiens) (UniProt P10275); test: qHTS assay to identify small molecule antagonists of the androgen receptor (AR) signaling pathway using the MDA cell line in the presence of 0.5 nM R1881 (AID 1259243); further: nearly all actives have a fitted effect of over 50% in size; further: potency means the concentration at half of the fitted maximal effect
Chain of Androgen receptor (Homo sapiens) (P10275 whole entry, looked up): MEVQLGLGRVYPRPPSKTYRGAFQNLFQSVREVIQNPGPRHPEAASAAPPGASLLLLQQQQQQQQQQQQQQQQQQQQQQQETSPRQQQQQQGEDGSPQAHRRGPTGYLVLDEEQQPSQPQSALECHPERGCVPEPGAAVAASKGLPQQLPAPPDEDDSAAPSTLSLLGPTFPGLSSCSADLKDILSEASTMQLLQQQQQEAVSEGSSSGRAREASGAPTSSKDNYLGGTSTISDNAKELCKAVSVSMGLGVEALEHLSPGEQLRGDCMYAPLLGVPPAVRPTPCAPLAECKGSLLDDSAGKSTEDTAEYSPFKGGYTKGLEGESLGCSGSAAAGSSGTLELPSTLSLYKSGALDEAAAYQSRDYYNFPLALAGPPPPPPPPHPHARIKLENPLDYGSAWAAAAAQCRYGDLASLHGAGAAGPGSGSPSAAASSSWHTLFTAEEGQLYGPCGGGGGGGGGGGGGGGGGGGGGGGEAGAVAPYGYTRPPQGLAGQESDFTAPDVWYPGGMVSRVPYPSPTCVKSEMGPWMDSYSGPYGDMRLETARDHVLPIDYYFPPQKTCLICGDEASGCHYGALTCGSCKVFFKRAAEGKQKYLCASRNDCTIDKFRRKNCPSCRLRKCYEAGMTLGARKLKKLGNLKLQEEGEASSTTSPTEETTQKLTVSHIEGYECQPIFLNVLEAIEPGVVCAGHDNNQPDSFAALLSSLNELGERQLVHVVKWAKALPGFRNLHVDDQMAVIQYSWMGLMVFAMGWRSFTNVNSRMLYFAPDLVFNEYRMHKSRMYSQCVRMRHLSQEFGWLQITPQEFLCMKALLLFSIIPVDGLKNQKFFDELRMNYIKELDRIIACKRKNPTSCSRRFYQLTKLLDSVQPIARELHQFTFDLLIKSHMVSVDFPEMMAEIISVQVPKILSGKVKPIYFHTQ
How it was run: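 Reporter cells cultured without CO2 receive test chemicals, then 0.5 nM R1881 final; after 16 hr at 37C, ONE-Glo is added and light output recorded.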

[4] = target: Estrogen receptor (Homo sapiens) (UniProt P03372); test: qHTS assay to identify small molecule antagonists of the estrogen receptor alpha (ER-alpha) signaling pathway using the BG1 cell line in the presence of 0.1 nM 17-beta-estradiol (AID 1259244); further: nearly all actives have a fitted effect of over 50% in size; further: potency means the concentration at half of the fitted maximal effect
Chain of Estrogen receptor (Homo sapiens) (P03372 whole entry, looked up): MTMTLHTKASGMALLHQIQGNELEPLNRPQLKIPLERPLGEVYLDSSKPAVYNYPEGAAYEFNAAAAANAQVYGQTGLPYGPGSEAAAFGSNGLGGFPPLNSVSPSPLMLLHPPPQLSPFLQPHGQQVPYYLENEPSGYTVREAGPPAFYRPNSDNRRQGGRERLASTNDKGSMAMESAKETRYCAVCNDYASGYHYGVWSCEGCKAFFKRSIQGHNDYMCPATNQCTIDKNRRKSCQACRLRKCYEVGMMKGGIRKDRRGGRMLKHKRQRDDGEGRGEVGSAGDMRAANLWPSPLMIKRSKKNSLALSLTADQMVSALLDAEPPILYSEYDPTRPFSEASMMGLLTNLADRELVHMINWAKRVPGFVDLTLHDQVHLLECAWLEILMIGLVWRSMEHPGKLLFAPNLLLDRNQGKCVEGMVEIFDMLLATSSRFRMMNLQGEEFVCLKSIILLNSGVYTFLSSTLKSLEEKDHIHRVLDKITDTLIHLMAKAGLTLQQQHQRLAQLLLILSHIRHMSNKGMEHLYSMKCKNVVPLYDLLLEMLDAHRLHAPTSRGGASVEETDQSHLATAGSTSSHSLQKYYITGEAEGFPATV
How it was run: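 Estradiol at 0.1 nM (final) stimulates the endogenous ER-alpha of VM7Luc4E2 cells carrying an ERE-driven luciferase; compounds are co-incubated 22 h at 37C and luciferase output quantified by luminescence.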

[5] = qHTS assay to identify small molecule HDAC inhibitors (AID 1259364); further: potency means the concentration at half of the fitted maximal effect;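 further: wild-type HCT-116 cells with endogenous class I/II HDAC activity; nearly all actives have a fitted effect of over 45% in size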
How it was run: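 Read-out: luminescence of HDAC-Glo I/II reagent, 30 min RT, reflecting class I/II deacetylase activity in whole HCT-116 cells pre-exposed 2 h to DMSO-dissolved compounds.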

[6] = qHTS assay to identify small molecule agonists of the sonic hedgehog signaling (Shh) pathway - cell viability counter screen (AID 1259366); further: nearly all actives have a fitted effect of over 50% in size; further: potency means the concentration at half of the fitted maximal effect
How it was run: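 After a 4hr attachment at 37C, NIH/3T3 cells bearing an integrated Gli1-driven luciferase reporter were dosed with compounds. Treatment lasted 24hr, with the final hour including CellTiter-Fluor for a fluorescence viability measurement.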

[7] = qHTS assay to identify small molecule antagonists of the sonic hedgehog signaling (Shh) pathway - cell viability counter screen (AID 1259367); further: nearly all actives have a fitted effect of over 55% in size; further: potency means the concentration at half of the fitted maximal effect
How it was run: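 Seed 3T3 Gli1-Luc cells at 2,000 per well; incubate 4 hr; add compound in DMSO, then conditioned medium; incubate at 37C with 5% CO2; add CellTiter-Fluor after 23 hr; read fluorescence 1 hr later.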

[8] = qHTS assay to identify small molecule agonists of the sonic hedgehog signaling (Shh) pathway (AID 1259368; calls by dose curve; further: nearly all actives have a fitted effect of over 15% in size; further: potency means the concentration at half of the fitted maximal effect;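 on activity change: NIH/3T3-derived 3T3Gli1-Luc cells carrying a stable Gli1-driven firefly luciferase reporter; series mostly up to about 92 µM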)
How it was run: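 A Gli1 transcriptional response element controlled firefly luciferase in 3T3Gli1-Luc cells. Compounds and a positive control were added 4 hr after plating, and cells were incubated a further 24 hr at 37 C before luminescence detection.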

[9] = qHTS assay to identify small molecule antagonists of the sonic hedgehog signaling (Shh) pathway (AID 1259369; calls by dose curve; further: nearly all actives have a fitted effect of over 45% in size; further: potency means the concentration at half of the fitted maximal effect)
How it was run: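 For antagonist detection, the reporter line received test compounds together with conditioned medium, incubated 24hr at 37 C, 5% CO2, then luminescence was recorded following 30min room-temperature luciferase reagent incubation.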

[10] = target: Estrogen receptor beta (Homo sapiens) (UniProt Q92731); test: qHTS assay to identify small molecule antagonists of the estrogen receptor beta (ER-beta) signaling pathway (AID 1259378; active means well fitted inhibition curve with a large enough effect in the signal ratio in the repeat runs, not every such curve was filed as active; the % refers to the signal ratio; further: potency means the concentration at half of the fitted maximal effect)
Chain of Estrogen receptor beta (Homo sapiens) (Q92731 whole entry, looked up): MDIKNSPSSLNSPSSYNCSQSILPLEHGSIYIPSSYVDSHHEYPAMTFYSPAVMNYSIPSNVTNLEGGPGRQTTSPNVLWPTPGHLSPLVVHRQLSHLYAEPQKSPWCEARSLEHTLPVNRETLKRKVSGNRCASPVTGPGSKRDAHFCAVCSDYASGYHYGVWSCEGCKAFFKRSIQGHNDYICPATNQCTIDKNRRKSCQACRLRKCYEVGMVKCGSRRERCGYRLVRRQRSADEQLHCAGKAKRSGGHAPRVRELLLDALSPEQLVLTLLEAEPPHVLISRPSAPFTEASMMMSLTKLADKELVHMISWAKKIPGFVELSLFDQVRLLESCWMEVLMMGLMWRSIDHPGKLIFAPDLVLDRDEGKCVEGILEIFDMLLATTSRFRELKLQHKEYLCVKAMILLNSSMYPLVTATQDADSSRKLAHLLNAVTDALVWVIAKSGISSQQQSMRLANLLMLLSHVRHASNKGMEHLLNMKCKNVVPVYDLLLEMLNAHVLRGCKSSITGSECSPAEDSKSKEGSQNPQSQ
How it was run: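 ER-beta-UAS-bla HEK293T cells in 2% charcoal-stripped FBS medium treated with compound plus 1nM final 17-beta-estradiol for 16 hr at 37C. Beta-lactamase reporter read by FRET substrate fluorescence after 2 hours at room temperature.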

[11] = qHTS assay to identify small molecule agonists of the androgen receptor (AR) signaling pathway in the presence of an antagonist - cell viability counter screen (AID 1259379); further: nearly all actives have a fitted effect of over 25% in size; further: potency means the concentration at half of the fitted maximal effect
How it was run: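 Seed MDA-kb2 at 3,000 cells/well; incubate 5 hr, 37C, 0% CO2. Add nilutamide to 3.0uM final, then pin compounds at 15 concentrations. Incubate 16 hr. Add CellTiter-Fluor at 15 hr, read fluorescence after 1 hr.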

[12] = qHTS assay to identify small molecule agonists of the estrogen receptor beta (ER-beta) signaling pathway - cell viability counter screen (AID 1259380); further: nearly all actives have a fitted effect of over 30% in size; further: potency means the concentration at half of the fitted maximal effect
How it was run: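 CellTiter-Glo read, 30 min RT, same wells as bla assay; cells ER-beta-UAS-bla HEK293T; 16 hr compound, 37C; medium 2% charcoal-stripped FBS.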

[13] = target: Androgen receptor (Homo sapiens) (UniProt P10275); test: qHTS assay to identify small molecule agonists of the androgen receptor (AR) signaling pathway in the presence of an antagonist (AID 1259381; calls by dose curve; further: nearly all actives have a fitted effect of over 15% in size; further: potency means the concentration at half of the fitted maximal effect)
How it was run: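 Test compounds at 15 concentrations were incubated for 16hr with MDA-kb2 reporter cells in presence of 3.0uM nilutamide (final). Signal: ONE-Glo luciferase luminescence.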

[14] = qHTS assay to identify small molecule antagonists of the estrogen receptor beta (ER-beta) signaling pathway - cell viability counter screen (AID 1259382); further: nearly all actives have a fitted effect of over 55% in size; further: potency means the concentration at half of the fitted maximal effect
How it was run: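 In this multiplexed counter screen, cells were seeded at 2,000 per well in medium with 2% charcoal-stripped FBS and incubated 6 hr before compound and 1nM final E2 were added. Sixteen hours later, ATP-based luminescence reported viability.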

[15] = target: Estrogen receptor (Homo sapiens) (UniProt P03372); test: qHTS assay to identify small molecule agonists of the estrogen receptor alpha (ER-alpha) signaling pathway in the presence of an antagonist (AID 1259383; calls by dose curve; further: nearly all actives have a fitted effect of over 15% in size; further: potency means the concentration at half of the fitted maximal effect; on activation: top concentration of the series differs between compounds)
How it was run: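 Stably transfected VM7Luc4E2 reporter cells, kept 5 days in charcoal-stripped serum, received ICI-182,780 at 10.0nM final before compound addition. Following 22hr incubation at 37C and 5% CO2, luciferase signal was read by luminescence.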

[16] = qHTS assay to identify small molecule agonists or antagonists of the thyroid stimulating hormone receptor (TSHR) signaling pathway - wild type cell line counter screen (AID 1259384; calls by dose curve)
How it was run: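 Wild-type Hek293 cells, 800/well, 18 h at 37C, then compound with Ro20-1724 for 30 min RT. cAMP by HTRF (cAMP-d2/anti-cAMP cryptate), 1 h RT, fluorescence read. 15 concentrations, triplicates.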

[17] = qHTS assay to identify small molecule phospholipidosis (PLD) inducers (AID 1259344; active means well fitted curve in the direction sought with a large enough effect; an effect the other way counts as inactive or inconclusive)
How it was run: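 Quantitative HTS in HepG2: compound plus LipidTOX Red dye for 24 h, paraformaldehyde fixation with Hoechst 33342, widefield high-content imaging; amiodarone as positive and DMSO as negative control.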

[18] = qHTS assay to identify small molecule HDAC inhibitors - cell viability counter screen (AID 1259365); further: series mostly up to about 92 µM; nearly all actives have a fitted effect of over 50% in size
How it was run: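 Following a 2hr exposure of overnight-plated wild-type HCT-116 cells to DMSO-delivered compounds, CellTiter-Glo was added and luminescence recorded after 30min at room temperature.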

[19] = target: Thyrotropin receptor (Homo sapiens) (UniProt P16473); test: qHTS assay to identify small molecule antagonists of the thyroid stimulating hormone receptor (TSHR) signaling pathway (AID 1259385; calls by dose curve; further: nearly all actives have a fitted effect of over 20% in size; further: potency means the concentration at half of the fitted maximal effect)
Chain of Thyrotropin receptor (Homo sapiens) (P16473 whole entry, looked up): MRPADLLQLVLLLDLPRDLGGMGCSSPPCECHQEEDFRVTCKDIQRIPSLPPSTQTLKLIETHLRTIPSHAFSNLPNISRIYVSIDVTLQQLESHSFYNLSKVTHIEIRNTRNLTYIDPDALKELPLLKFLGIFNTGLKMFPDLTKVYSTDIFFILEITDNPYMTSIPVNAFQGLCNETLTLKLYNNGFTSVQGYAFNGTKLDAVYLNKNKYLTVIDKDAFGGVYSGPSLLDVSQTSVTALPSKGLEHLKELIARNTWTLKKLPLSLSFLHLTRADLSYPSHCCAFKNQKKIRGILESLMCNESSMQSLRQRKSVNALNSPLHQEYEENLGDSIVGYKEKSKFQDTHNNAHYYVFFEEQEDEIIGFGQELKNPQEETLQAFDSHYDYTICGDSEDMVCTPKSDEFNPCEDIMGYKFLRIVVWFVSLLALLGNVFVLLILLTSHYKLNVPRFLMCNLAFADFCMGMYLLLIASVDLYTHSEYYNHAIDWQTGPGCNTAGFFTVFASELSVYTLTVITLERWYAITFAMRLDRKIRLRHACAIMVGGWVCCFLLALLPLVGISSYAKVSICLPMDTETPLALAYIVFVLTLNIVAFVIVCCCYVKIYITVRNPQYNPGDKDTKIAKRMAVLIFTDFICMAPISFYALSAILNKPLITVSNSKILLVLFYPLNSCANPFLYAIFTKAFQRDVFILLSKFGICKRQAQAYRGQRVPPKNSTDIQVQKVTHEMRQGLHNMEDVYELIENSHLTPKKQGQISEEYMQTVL
How it was run: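 TSHR-HEK293 cells (800/well) plated 18 h, then compounds with Ro20-1724 and TSH at 1.5 ng/mL final, 30 min at room temperature. cAMP quantified by HTRF (cAMP-d2/anti-cAMP-cryptate, 1 h); 15 concentrations in triplicate.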

[20] = target: Estrogen receptor beta (Homo sapiens) (UniProt Q92731); test: qHTS assay to identify small molecule agonists of the estrogen receptor beta (ER-beta) signaling pathway (AID 1259377; active means well fitted activation curve with a large enough effect in the signal ratio in the repeat runs, not every such curve was filed as active; the % refers to the signal ratio; further: potency means the concentration at half of the fitted maximal effect)
How it was run: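 In HEK293T cells bearing a UAS-beta-lactamase reporter under ER-beta control, DMSO-delivered compounds were incubated for 16 hr at 37C. Activity was detected as fluorescence 2 hours after LiveBLAzer B/G FRET substrate addition.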
On the % scale 0 is the no-effect control and ±100 the full control effect.

O=C1C=CC(=O)N1
inactive: Potency [3] | Potency [5] | Potency [8] | Potency [15] | outcome [16]
active: Potency [1] 55.9 µM | Potency [2] 49.8 µM | Potency [4] 55.9 µM | Potency [6] 5.59 µM | Potency [7] 7.04 µM | Potency [9] 1580 nM | Potency [10] 28 µM | Potency [11] 49.8 µM | Potency [12] 55.9 µM | Potency [13] 8.86 µM | Potency [14] 28 µM

[O-][n+]1ccccc1SSc1cccc[n+]1[O-]
active: Potency [1] 0.411 µM | Potency [2] 0.326 µM | Potency [3] 0.291 µM | Potency [4] 0.13 µM | Potency [5] 1.83 µM | Potency [6] 0.13 µM | Potency [7] 0.291 µM | Potency [9] 164 nM | Potency [12] 0.092 µM | Potency [14] 0.13 µM
inactive: Potency [17] | activity change [8] -7.63% [at 18.9 µM, active compounds read high] | activation [13] -7.58% [at 19 µM] | activation [15] 3.22% [at 19 µM] | cAMP activity change [16] 5.78% [at 18.9 µM]

CC[C@@]1(O)C(=O)OCc2c1cc1n(c2=O)Cc2c-1nc1ccccc1c2/C=N/OC(C)(C)C
inactive: Potency [1] | Potency [2] | Potency [5] | Potency [18] | Potency [7] | Potency [8] | Potency [13] | Potency [14] | Potency [15] | outcome [16]
active: Potency [3] 0.133 µM | Potency [4] 0.188 µM | Potency [9] 66.8 nM | Potency [19] 11.9 µM

CC(C)=CCOc1ccc(/C=C/C(=O)c2ccc(OCC=C(C)C)cc2OCC(=O)O)cc1
active: Potency [12] 5.96 µM
inactive: Potency [1] | Potency [2] | Potency [3] | Potency [4] | Potency [17] | Potency [5] | Potency [18] | Potency [6] | Potency [7] | Potency [8] | Potency [9] | Potency [13] | Potency [15] | outcome [16] | Potency [19]

C=CC(=O)OCC(CO)(COCC(COC(=O)C=C)(COC(=O)C=C)COC(=O)C=C)COC(=O)C=C
inactive: Potency [5] | Potency [13] | Potency [15] | outcome [16] | Potency [19]
active: Potency [1] 15.2 µM | Potency [2] 3.03 µM | Potency [3] 2.4 µM | Potency [4] 17 µM | Potency [6] 1.07 µM | Potency [7] 3.03 µM | Potency [8] 0.957 µM | Potency [9] 480 nM | Potency [10] 4.8 µM | Potency [12] 9.57 µM | Potency [14] 7.6 µM

O=C(c1ccc(O)cc1O)c1ccc(O)cc1O
inactive: Potency [1] | Potency [2] | Potency [4] | Potency [18] | Potency [6] | Potency [8] | Potency [11] | Potency [12] | Potency [14] | Potency [19]
active: Potency [3] 3.07 µM and 3.06 µM | Potency [9] 17.2 µM and 24.3 µM | Potency [20] 8.64 µM and 7.7 µM | Potency [15] 9.7 µM and 7.7 µM

[Cl][Bi]([Cl])([c]1ccccc1)([c]1ccccc1)[c]1ccccc1
active: Potency [1] 12.1 µM | Potency [2] 27.1 µM | Potency [3] 13.6 µM | Potency [4] 4.83 µM | Potency [6] 0.108 µM | Potency [9] 24.2 nM | Potency [11] 60.8 µM | Potency [12] 24.2 µM | Potency [14] 8.58 µM
inactive: Potency [5] | Potency [18] | Potency [8] | Potency [13] | Potency [15] | Potency [19]

CCCCCCCCCCCCCC[P+](CCCC)(CCCC)CCCC (tested in a mixture with another compound)
inactive: Potency [1] | Potency [5] | Potency [8] | Potency [13] | Potency [15]
active: Potency [2] 19.4 µM | Potency [3] 1.94 µM | Potency [4] 1.73 µM | Potency [6] 27.5 µM | Potency [7] 61.5 µM | Potency [9] 138 nM | Potency [12] 19.4 µM | Potency [14] 27.5 µM | Potency [19] 69 µM

Cc1cc(O)c2ccccc2c1O
active: Potency [1] 29.8 µM | Potency [2] 18.8 µM | Potency [3] 11.9 µM | Potency [4] 13.3 µM | Potency [6] 5.31 µM | Potency [7] 13.3 µM | Potency [9] 13300 nM | Potency [11] 26.6 µM | Potency [12] 13.3 µM | Potency [14] 23.7 µM
inactive: Potency [17] | Potency [8] | Potency [13] | Potency [15]

Fc1ccc([C@@H]2CCNC[C@H]2COc2ccc3c(c2)OCO3)cc1
inactive: Potency [1] | Potency [2] | Potency [3] | Potency [4] | Potency [17] | Potency [5] | Potency [18] | Potency [6] | Potency [7] | Potency [8] | Potency [9] | Potency [13] | Potency [15] | outcome [16] | Potency [19]
active: Potency [12] 33.5 µM | Potency [14] 26.6 µM

O=C(Nc1cccc([N+](=O)[O-])c1)c1cc2ccccc2cc1O
inactive: Potency [1] | Potency [6] | Potency [8] | Potency [13] | Potency [15] | outcome [16] | Potency [19]
active: Potency [2] 6.86 µM | Potency [3] 5.45 µM | Potency [4] 5.45 µM | Potency [5] 1.54 µM | Potency [12] 30.6 µM | Potency [14] 0.77 µM

Clc1ccc2nsnc2c1NC1=NCCN1
inactive: Potency [1] | Potency [2] | Potency [3] | Potency [4] | Potency [17] | Potency [5] | Potency [18] | Potency [6] | Potency [8] | Potency [9] | Potency [20] | Potency [10] | Potency [11] | Potency [12] | Potency [13] | Potency [14] | Potency [15] | outcome [16] | Potency [19]
